Screening results (PubChem)
SMN2 splice enh = enhancers of SMN2 splice variant expression; AID 1458; HEK293 SMN2-luciferase splicing reporter, luminescence, 30-36 h; Potency, µM (top dose mostly 46.1 µM), for inactives: at the top dose activity change, positive = activation, most hits filed as activators; actives 2.8% (n = 210,000); also: % of control where 0% means no effect; nearly all actives have a fitted effect of over 55% in size
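qHTS luciferase splicing reporter: luminescence rises when SMN2 exon 7 is included in transfected HEK293 cells. Compound exposure lasted 30-36 h at 37C, with 4.5 mM final sodium butyrate as control, followed by a ONE-Glo read.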
FLuc modulator = counter-screen for miR-21 project: firefly luciferase inhibitors or activators; purified FLuc, Km substrates, luminescence inhibition; Potency, µM (titrated, usually from 57.5 µM), inactives show top-dose activity change, negative = inhibition, usual class: inhibitors; actives 6.9% (n = 360,000); AID 588342;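 also: plate controls were vehicle for no effect and reference inhibitor for full effect; nearly all actives have a fitted effect of over 55% in size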
Target sequence (P08659 whole entry, looked up): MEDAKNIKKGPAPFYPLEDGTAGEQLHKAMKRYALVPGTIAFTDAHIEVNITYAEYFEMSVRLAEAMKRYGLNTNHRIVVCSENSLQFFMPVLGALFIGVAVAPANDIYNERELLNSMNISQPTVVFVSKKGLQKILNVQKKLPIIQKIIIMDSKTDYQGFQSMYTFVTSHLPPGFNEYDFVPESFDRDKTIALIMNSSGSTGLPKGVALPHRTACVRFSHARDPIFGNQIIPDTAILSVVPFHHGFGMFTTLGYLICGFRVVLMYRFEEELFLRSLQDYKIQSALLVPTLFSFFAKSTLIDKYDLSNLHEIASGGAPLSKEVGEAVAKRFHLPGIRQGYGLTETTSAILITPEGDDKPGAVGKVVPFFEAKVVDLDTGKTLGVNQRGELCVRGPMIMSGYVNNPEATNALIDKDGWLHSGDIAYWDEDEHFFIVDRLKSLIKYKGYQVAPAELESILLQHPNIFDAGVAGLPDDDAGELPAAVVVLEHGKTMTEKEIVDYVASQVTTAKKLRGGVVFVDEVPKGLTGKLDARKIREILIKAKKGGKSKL
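Biochemical qHTS of compounds, final roughly 60 µM downward over six points, against 10 nM purified firefly luciferase using Km concentrations of substrates (10 uM D-luciferin, 10 uM ATP) in Tris acetate pH 7.5 buffer; luminescence output.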
ELG1 genotox = inducers of genotoxicity in HEK293T ELG1-luciferase cells. AID 504466. Potency, µM (top dose mostly 46 µM), for the others: at the highest dose activity change, positive = activation, actives largely listed as activators. actives 1.3% (n = 330,000). HEK293T ELG1-luciferase reporter, luminescence, 16 h; also: % of control where 0% means no effect; nearly all actives have a fitted effect of over 60% in size
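Step 1: seed 2,000 HEK293T ELG1-luciferase cells per well. Step 2: add compound or DMSO, incubate 16 hr at 37 °C. Step 3: ONE-Glo, 30 min at room temperature, read luminescence.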
NPC1 promoter act = activators of NPC1 promoter; actives 2.4% (n = 320,000); Huh7 NPC1 promoter luciferase reporter, 24 h; Potency, µM (highest dose often 9.22 µM), without a hit: at the highest dose activation, actives largely listed as activators; also: % of control where 0% means no effect; nearly all actives have a fitted effect of over 60% in size
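Stably transfected Huh7 (NPC1 promoter→luciferase), 1500 cells/well in Opti-MEM + 10% FBS, 2 h settle, then compound 24 h at 37 °C. Luminescence after 10 min with Amplite reagent.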
uPA surface inh = inhibitors of cell surface uPA generation; cell surface uPA generation assay, qHTS; actives 0.31% (n = 330,000); Potency, µM (top dose mostly 38.3 µM), without a hit: at the top dose activity change, negative = inhibition, usual class: inhibitors; active = well fitted inhibition curve with a large enough effect; inconclusive = small, poorly fitted or top-dose-only effect; inactive = no such curve, though single readings can be large or run the other way; tested in mouse RAW 264.7 cells; also: % is scaled to controls: 0 for no effect and ±100 for the full control effect; nearly all actives have a fitted effect of over 55% in size
Rab9 promoter act = Rab9 promoter activation. Huh7 Rab9 promoter-luciferase reporter, luminescence, 24 h. Potency, µM (series often up to 9.22 µM), without a hit: top-dose activation, negative = inhibition, hits mostly activators. actives 2.8% (n = 320,000). AID 485297; also: % of control where 0% means no effect; nearly all actives have a fitted effect of over 60% in size
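Promoter activation is measured as luciferase luminescence in Huh7 cells stably transfected with a Rab9 promoter–luciferase construct, following 24 h compound exposure at 37 °C and 10 min reagent incubation at ambient temperature.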
Active calls of the source: *; ? = inconclusive; · = no result shown; [ ] = dose if it differs, or a comment. A selection: hits, their analogues and other compounds. The true share with any hit is near 7.3%. Unless noted, calls follow the shape of the dose curve; as a rule, active = well fitted curve in the direction sought with a large enough effect; inconclusive = small, poorly fitted or top-dose-only effect, or another doubt; inactive = no such curve, though single readings can be large; an effect the other way counts as inactive or inconclusive. Potency is read from the fitted curve at half-maximal effect.

SMILES	SMN2 splice enh	FLuc modulator	ELG1 genotox	NPC1 promoter act	uPA surface inh	Rab9 promoter act
COc1ccccc1C(=O)Nc1c(C(=O)Nc2ccccc2F)oc2ccccc12	-2%	-6%	·	·	·	·
N/C(Cc1ccc(Cl)cc1Cl)=N\OC(=O)c1cccs1	-11%	-20%	0%	4%	0%	12%
CCNC(=S)NNC(=O)c1cc(-c2cccc(OCC)c2)nc2ccccc12	16%	1.3µM*	?	12%	·	17%
O=C(NC1=NCCS1)c1cccc(OC(F)F)c1	11µM*	12µM*	5.8µM*	2.2µM*	?	1.3µM*
COCCn1c(C)cc(O)c(C(c2ccccc2)N2CCN(c3ccccc3)CC2)c1=O (stereo not given)	·	-5%	·	·	·	·
O=C(Nc1nnc(SCC(=O)N2CCCc3ccccc32)s1)c1cccc2ccccc12	-9%	?	-6%	8%	2%	7%
O=C(Nc1ccc(-c2nc3cccnc3s2)cc1)c1ccc(Cl)nc1	·	?	10%	0.89µM*	10%	0.71µM*
Cc1ccc(CNC(=O)CN(C)S(=O)(=O)c2ccc(Br)s2)cc1	-22%	-3%	·	·	·	·
CCOC(=O)NC(=O)/C(C#N)=C\Nc1ccc(Cl)cc1Cl	-8%	13µM*	16%	-23%	-6%	?
Cc1onc(-c2ccccc2)c1C(=O)Nc1nc(-c2cc(F)ccc2F)cs1	11%	?	?	-3%	2%	-2%
O=C(c1cc(-c2ccc(Cl)cc2Cl)on1)N1CCCCCC1	·	1.2µM*	4.6µM*	0.71µM*	2%	0.71µM*
COc1cc(/C=C2/C(=O)NN(c3ccc(Cl)c(Cl)c3)C2=O)cc([N+](=O)[O-])c1O	·	?	0%	-3%	9%	-2%
CCCOc1cccc(C(=O)Nc2cc(-c3ccccc3)no2)c1	14µM*	6µM*	·	·	·	·
COc1ccc(C(=O)NCC(=O)N/N=C/C=C/c2ccccc2)cc1OC	17%	?	12%	-2%	6%	-4%
Nc1ncnc(Nc2ccccc2)n1	·	-13%	2%	3%	-11%	-2%
N#Cc1c(N2CCCC(O)C2)nc(N)c2c(N)nc3c(c12)CC(=O)N3C12CC3CC(CC(C3)C1)C2 (stereo not given)	-85%	5.4µM*	-8%	-3%	-8%	-11%
O=C(NCc1ccc2c(c1)OCO2)c1ccc(Br)o1	·	-14%	8%	0%	0%	-2%[1.84 µM]
O=C(Nc1ccc2c(c1)OCO2)Nc1ccccn1	·	12µM*	?	2.8µM*	?	0.89µM*
CCCc1cc(C(=O)Nc2cc(C)on2)no1	5%	21µM*	?	2%	8%	-5%
CCOc1ccc(CNC(=O)CSc2nnc(C)c3c(C)n(-c4ccc(Cl)cc4)nc23)cc1	·	1%	·	·	·	·
Cc1ccc(NC(=O)C(SCC(=O)O)c2ccccc2)cc1C (stereo not given)	9%	?	0%	1%	-3%	4%
COc1ccc2c(c1)CC/C2=N\NC(=O)c1ccccc1	16µM*	12µM*	?	?	-3%	?
O=C(O)CCC(=O)Nc1ccc(N=Nc2ccccc2)cc1	10%	11µM*	10%	12%	-7%	16%
C/C(=N\Nc1ccc(Cl)c(C(=O)O)c1)c1ccccn1	·	-18%	10%	16%	-3%	9%
Cc1cccc(NC(=O)CS(=O)(=O)c2nc(-c3ccccc3)cn2-c2cccc(Cl)c2)c1C	28%	4%	·	·	·	·
SMILES	SMN2 splice enh	FLuc modulator	ELG1 genotox	NPC1 promoter act	uPA surface inh	Rab9 promoter act
O=c1c2c3c(sc2nc2n1N=C(c1cccs1)CS2)CCCC3	-23%	0.19µM*	?	0.63µM*	-5%	0.63µM*
CC(=O)c1ccc(NC(=O)CSc2nnc(NC(=O)c3ccco3)s2)cc1	·	2.4µM*	?	?	-7%	?
O=C(NCCCN1CCOCC1)c1cc(-c2ccc3c(c2)OCO3)nc2ccccc12	4%	?	-5%	0%	-3%	2%
COc1ccc(C(=O)Nc2cccc(N(C)S(C)(=O)=O)c2)cc1OC	13µM*	17µM*	16µM*	?	-12%	?
CCOc1ccccc1NC(=O)Nc1ccc(Cl)cc1	-21%	21µM*	7%	?	-6%	12%
CCC(Cn1nnc2ccccc2c1=O)NC(=O)Nc1cc(OC)cc(OC)c1 (stereo not given)	-2%	-8%	·	·	·	·
Cc1ccc(NC(=O)CC(=O)c2ccccc2)cc1C	·	15µM*	?	?	0%	4µM*
